Source: PubChem BioAssay
Unmarked numbers belong to inactive results.

Assay: cell viability in Huh7 cells, primary screen, cytotoxicity control for HCV replication inhibitor project, CellTiter-Glo luminescence, basal, 48 h (AID 1143);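 also: Huh7 hepatoma cells carrying a hepatitis C replication reporter with no stimulus; test concentration not given here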
Conditions: Huh7 HCV replicon, higher = more signal, called active from +8 up or from −8 down

| SMILES | z-score |
| --- | --- |
| COCCOC(=O)N1C(=O)[C@@]2(c3ccccc31)[C@H](c1ccc(OCCO)cc1)N1[C@H](c3ccccc3)[C@H](c3ccccc3)OC(=O)[C@H]1[C@@H]2C(=O)N1CCCCCCC1 | -2.59 |
| CCCCCN1CC=CC23O[C@@H]4/C=C\CCC(C)OC(=O)C4[C@H]2C(=O)N(CCCCCCO)[C@@H]3C1=O (stereo not given in full) | 0.259 |
| COCCOC(=O)N1C(=O)[C@@]2(c3ccccc31)[C@H](c1ccccc1OCCO)N1[C@H](c3ccccc3)[C@H](c3ccccc3)OC(=O)[C@H]1[C@@H]2C(=O)N1CCCCCCC1 | -3.1 |
| C=C[C@@H](OC)[C@H](OC(=O)Nc1ccc(SC)cc1)c1ccc(OCCO)cc1 | -2.53 |
| COC(=O)[C@@]1(Cc2ccc(F)cc2)[C@H]2c3cc(C(=O)N(C)C)n(Cc4c(CO)[nH]cc(C)c4=O)c3C[C@H]2CN1C(=O)c1ccccc1 | -0.401 |
| Cc1ccccc1C(O)C1C=CC2C(=O)N(c3ccccc3)C(=O)C2N1Nc1ccc([N+](=O)[O-])cc1 (stereo not given) | -0.52 |
| COc1cc(NN2C(C(O)c3cc(OC)c(OC)c(OC)c3)C=CC3C(=O)N(c4ccccc4)C(=O)C32)cc(OC)c1OC (stereo not given) | -2.99 |
| C=CCC(OC(C)=O)[C@@H]1[C@@H](N(Cc2cccc3ccccc23)C(=O)c2cccc3ccccc23)c2cc(OCCCO)ccc2N1C(=O)c1ccc2ccccc2c1 (stereo not given in full) | -2.35 |
| COC(=O)[C@@]1(Cc2ccccc2)[C@H]2c3cc(C(=O)N4CCCC4)n(CCSCCO)c3C[C@H]2CN1C(=O)c1ccccc1 | -1.17 |
| Cc1cccc([C@H]2C[C@H]3C(I)=C[C@@H]2C(=O)[C@]32CO2)c1 | -0.478 |
| O=C1C2C=CC(C(O)C=Cc3ccc([N+](=O)[O-])cc3)N(Nc3ccccc3)C2C(=O)N1c1ccccc1 (stereo not given) | -0.132 |
| CC(=O)NCCCC[C@@H]1NC(=O)[C@H]2C[C@@H](C(=O)NCCCCCNC(=O)CS)[C@@H](c3cccc(OCCO)c3)N2C1=O | 0.321 |
| C=C[C@H](C)[C@H](OC(=O)Nc1ccc(OC)cc1)c1ccc(OCCO)cc1 | -2.77 |
| CCOC(=O)C[C@H]1[C@H](OC(=O)c2ccc(C(=O)c3ccccc3)cc2)[C@@H](NC(=O)CC(C)C)c2cc(OCCCO)ccc2N1C(=O)Cc1ccc(OC)cc1 | -0.349 |
| Cc1ccccc1C(O)C1C=CC2C(=O)NC(=O)C2N1Nc1ccc(Cl)cc1Cl (stereo not given) | -0.702 |
| COc1cc2c(cc1O)C(c1ccc(CN3CCCC3)cc1)N(C)CC2 (stereo not given) | -0.383 |
| COc1ccc([Si](C)(C)[C@@H]2[C@@H](CCn3cc([C@H](O)c4ccccc4)nn3)O[C@]3(C(=O)N(Cc4cccc(N5C(=O)c6cccc7cccc5c67)c4)c4ccccc43)[C@H]2C)cc1 | -3.34 |
| CC(C)(C)OC(=O)CC[C@]1(C(=O)N2CCCCC2)COC(c2ccc(OCCCO)cc2)=N1 | -2.07 |

| SMILES | z-score |
| --- | --- |
| COCCOC(=O)N1C(=O)[C@@]2(c3cc(C#CC4=CCCCC4)ccc31)[C@H](c1ccc(O)cc1)N1[C@H](c3ccccc3)[C@H](c3ccccc3)OC(=O)[C@H]1[C@@H]2C(=O)NC[C@H](O)c1ccccc1 | -3.27 |
| CN(C)CCCCCCNC(=O)[C@@H]1C[C@@H]2C(=O)N[C@@H](CCCCN)C(=O)N2[C@@H]1c1ccc(O)cc1 | -1.9 |
| Cc1ccc(N2C(=O)c3ccccc3[C@](C)(C(=O)NCc3ccccc3)[C@@H]2c2ccc(CO)cc2)nc1 | -2.21 |
| C=C[C@@H](C)[C@@H](OC(=O)Nc1ccc(SC)cc1)c1ccc(OCCO)cc1 | -3.1 |
| C=C(/C(=C/C[C@@H](OC(=O)c1ccncc1)c1cccc(OCCO)c1)c1cnc2ccccc2c1)C(C)C | -2.31 |
| O=c1cccc(-c2ccco2)o1 | -0.768 |
| O=C1C2C=CC(C(O)c3cc(C(F)(F)F)cc(C(F)(F)F)c3)N(Nc3ccccc3F)C2C(=O)N1c1ccccc1 (stereo not given) | -3.68 |
| O=C(N1CCOCC1)[C@@]1(CCS(=O)(=O)c2ccccc2)N=C(c2ccc(OCCCO)cc2)O[C@H]1c1ccccc1 | -1.48 |
| COCCCNC(=O)[C@@]1(Sc2ccc(C)cc2)CC(=O)N(C(C)C)[C@@H]1c1ccc(CO)cc1I | -4.86 |
| C=C(C)[C@@H]1CC=C(C(O)C2C=CC3C(=O)N(c4ccccc4)C(=O)C3N2Nc2ccc(C#N)cc2)CC1 (stereo not given in full) | -0.133 |
| C=C(COC)/C(=C/C[C@@H](OC(=O)c1ccncc1)c1ccccc1OCCO)c1cc(C(=O)OC)ccc1OC | -1.88 |
| CC(C)C[C@@H]1NC(=O)[C@@H]2C[C@H](C(=O)NCCCCCC[N+](C)(C)C)[C@H](c3cccc(OCCO)c3)N2C1=O | -0.351 |
| O=C1C2C=CC(C(O)c3ccco3)N(Nc3ccccc3)C2C(=O)N1c1ccccc1 (stereo not given) | 0.876 |
| CCOC(=O)C[C@H]1[C@H](OC(=O)c2ccc(-c3ccccc3)cc2)[C@@H](NC(=O)Cc2ccc(OC)cc2)c2cc(OCCCO)ccc2N1C(=O)Cc1ccc(OC)cc1 | 0.247 |
| CCOC(=O)C1=CC[C@@H](c2ccccc2)N(S(=O)(=O)c2ccc(C)cc2)[C@H]1c1cccc(OC)c1 | -2.97 |
| CN1C=C(C(=O)OCCS(C)(=O)=O)C(C(=O)OCCS(C)(=O)=O)=CC(c2ccc(CO)cc2)=CC1c1cccs1 (stereo not given) | -1.3 |
| COC(=O)C(CC#Cc1ccc2c(c1)[C@]1(C(=O)N2)[C@H](c2ccc(OCCO)cc2)N2[C@H](c3ccccc3)[C@H](c3ccccc3)OC(=O)[C@H]2[C@@H]1C(=O)N1CCN(c2ncccn2)CC1)C(=O)OC | -0.339 |
